Values without a mark were called inactive. The rule behind the calls is not given here.
system: Aerobactin synthetase IucA (Klebsiella pneumoniae hvKP1); experiment: Biochemical IucA enzyme inhibition primary screen of the Spectrum library (AID 1346200); conditions: malachite green pyrophosphate, A620, at 8 µM, active compounds read low;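 note: 100% = wells without compound and 0% = wells lacking enzyme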

Point of comparison: `Nc1ccc(S(=O)(=O)NC(=O)c2ccccc2)cc1`, activity remaining 109%. Against it:
- CC(C)C[C@@H](NC(=O)OCC1c2ccccc2-c2ccccc21)C(=O)O — higher, 119%
- O=C(O)C1CC(C2CCCCN2)CN2CCCCC12 (stereo not given) — higher, 115%
- COc1cc(O)c(C(=O)O)c(O)c1 — lower, 102%
- CC(=O)NS(=O)(=O)c1ccc(N)cc1 — higher, 126%
- CC1(C)C2CC[C@]3(C)C(C(=O)C=C4[C@@H]5C[C@@](C)(C(=O)O)CC[C@]5(C)CC[C@]43C)[C@@]2(C)CC[C@@H]1O (stereo not given in full) — higher, 126%
- CCN(CC)CCOc1ccc(/C(=C(\Cl)c2ccccc2)c2ccccc2)cc1 — higher, 111%
- CC1=C(/C=C/C(C)=C/C=C/C(C)=C/C=C/C=C(C)/C=C/C=C(C)/C=C/C2=C(C)CCCC2(C)C)C(C)(C)CCC1 — higher, 123%
- O=c1cc(-c2ccc(O)cc2)oc2cc(O)ccc12 — lower, 102%
- CC(=O)O[C@H]1CC[C@]2(C)C3CC(=O)[C@]4(C)C(C(C)=O)=CCC4C3CC[C@H]2C1 (stereo not given in full) — lower, 101%
- COc1ccc2c(c1)[C@@]1(C)CCC(=O)C[C@H]1CC2 — lower, 101%
- CC1=C2[C@](C)(C=CC1=O)C[C@H](O)[C@H]1[C@H](C)C(=O)O[C@]21C — lower, 107%
- CCOC(=O)c1ccc(O)cc1 — higher, 114%
- O=C1c2ccccc2C(=O)c2c1ccc(O)c2O — higher, 112%
- Nc1ccc(C(=O)O)c(O)c1 (tested in a mixture with another compound) — lower, 86.3%
- CC[C@@]1(O)C(=O)OCc2c1cc1n(c2=O)Cc2cc3c(CN(C)C)c(O)ccc3nc2-1 — higher, 121%
- Cc1[nH]c(C)c(Cl)c(=O)c1Cl — higher, 121%
- COc1ccc(NS(=O)(=O)c2ccc(N)cc2)nn1 — higher, 111%
- C=C[C@@](C)(O)CCC1C(=C)C[C@H](OC(C)=O)C2C(C)(C)CCCC12C (stereo not given in full) — higher, 118%
- CC(C)[C@@H]1CC[C@@H](C)C[C@H]1OC(=O)c1ccccc1 — higher, 120%
- C[C@@H]1OC(O[C@H]2[C@H](OC(=O)[C@]34CCC(C)(C)CC3C3=CCC5[C@@]6(C)CC[C@H](OC7O[C@@H](C)[C@H](O[C@@H]8OC[C@@H](O)[C@H](O)[C@H]8O)[C@@H](O)[C@H]7O)C(C)(C)C6CC[C@@]5(C)[C@]3(C)CC4O)OC[C@H](O)[C@H]2O)[C@H](O)[C@H](O)[C@H]1O[C@@H]1O[C@H](CO)[C@@H](O)[C@H](O)[C@H]1O (stereo not given in full) — lower, 99.8%
- CCN(CC)CCOC(=O)C(c1ccccc1)C1CCCCC1 (stereo not given) — higher, 111%
- COc1cc2c(cc1OC)C1(O)C(=O)c3ccc(O)c(C(=O)O)c3OC1CO2 (stereo not given) — higher, 117%
- O=C(Cc1cccs1)NC1C(=O)N2C(C(=O)[O-])=C(C[n+]3ccccc3)CSC12 (stereo not given) — the same, 109%
- CN1C(CC(=O)c2ccccc2)CCCC1CC(O)c1ccccc1 (stereo not given) — lower, 108%
- CC(C)c1c(O)ccc2c1CCC1[C@@](C)(C=O)CCC[C@]21C (stereo not given in full) — lower, 99.8%
- CC(C1OC(C)(C)C(O)C1O)[C@@H]1CC[C@]2(C)C3=CCC4C(C)(C)C(=O)CC[C@]4(C)C3CC[C@@]12C (stereo not given in full) — higher, 111%
- COc1cc2cc3c4cc(OC)c(OC)cc4cc[n+]3c(C)c2cc1OC — lower, 95.4%
- Cc1ccc(C)c(OCCCC(C)(C)C(=O)O)c1 — higher, 116%
- COC1=CC(=O)C=C(OC)C1=O — lower, 99.1%
- O=C1c2ccc(O)c(O)c2C(=O)c2c(O)ccc(O)c21 — higher, 125%
- COc1c(O)cc2c(-c3ccccc3)cc(=O)oc2c1OC — higher, 130%
- O=C(Oc1cc(O)cc2c1C[C@@H](OC(=O)c1cc(O)c(O)c(O)c1)[C@@H](c1cc(O)c(O)c(O)c1)O2)c1cc(O)c(O)c(O)c1 — higher, 122%
- Cc1cc(O)c(C=O)c2c1C(=O)Oc1c(C)c(O)c3c(c1O2)C(O)OC3=O (stereo not given) — higher, 113%
- CCN(CC)C(C)CN1c2ccccc2Sc2ccccc21 (stereo not given) — the same, 109%
- CC1=CCc2c(cc3oc(C)cc(=O)c3c2O)OC1 — higher, 120%
- CCCc1nc(C)c2c(=O)[nH]c(-c3cc(S(=O)(=O)N4CCN(CC)CC4)ccc3OCC)nn12 — higher, 111%
- CC1=NN(c2ccccc2)C(=O)C1 — higher, 120%
- NC[C@H]1O[C@H](O[C@H]2[C@H](O)[C@@H](O[C@H]3O[C@H](CO)[C@@H](O)[C@H](N)[C@H]3O)[C@H](N)C[C@@H]2N)[C@H](N)[C@@H](O)[C@@H]1O — lower, 108%
- Cc1c(N(C)CS(=O)(=O)O)c(=O)n(-c2ccccc2)n1C — lower, 97.1%

Source: PubChem BioAssay
